# Screening data deposited in PubChem BioAssay by Broad Institute.
# This excerpt belongs to a sample that is enriched for hits.
# BL2 CD40 inh: CD40 pathway inhibition in BL2 cells. BL2 NF-kB luciferase reporter, CD40L-induced, 4 h. inhibition, % at 10 µM. hit rate 0.94% among 83,000. AID 1053188;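 active means mean inhibition of at least 50% with a set share of replicates also reaching that level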;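 further: 0% = neutral control wells and 100% = IKK inhibitor VII at 50 µM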
# Active calls of the source: *; + = active, no number; ! = a repeat was not active; [ ] = dose if it differs, or a comment.
SMILES,BL2 CD40 inh
O=C(C[C@H]1CC[C@@H]2[C@H](COC[C@H](O)CN2C(=O)c2cccnc2)O1)NCC1CC1,-5[25 µM]
O=C(Nc1ccccc1F)N[C@H]1CC[C@@H](CCNC(=O)C2CCCC2)O[C@@H]1CO,2
CC(=O)c1ccc(-c2nc3ccccc3n2C)o1,-65
CC(C)c1cn(CC[C@@H]2CC[C@@H](NS(=O)(=O)c3ccc(F)cc3)[C@H](CO)O2)nn1,0[25 µM]
CO[C@H]1CN(C)C(=O)c2cc(NC(=O)c3nc4ccccc4s3)ccc2OC[C@H](C)N(Cc2cccnc2)C[C@H]1C,7
CN1c2ccc(-c3cccc(C#N)c3)cc2[C@@H]2[C@@H](CCN2C(=O)C2CC2)[C@@H]1CO,0
CO[C@@H]1CN(C)C(=O)c2cc(NC(=O)CN(C)C)ccc2OC[C@@H](C)N(Cc2ccccc2F)C[C@H]1C,-9[25 µM]
O=C(/C=C/Sc1ccccc1)c1ccccc1,-26
C[C@@H]1CN([C@H](C)CO)C(=O)Cc2cc(NC(=O)Cc3cn(C)c4ccccc34)ccc2O[C@H]1CN(C)Cc1ccc(C(F)(F)F)cc1,72*[25 µM]
CC(=O)NCCc1ccc(O)cc1,3
O=C(C[C@H]1CC[C@H]2[C@@H](COC[C@H](O)CN2C(=O)Nc2cccc(F)c2)O1)NCCCN1CCOCC1,-39[25 µM]
CCCNC(=O)N(C)C[C@@H]1Oc2cc(C#C[C@H](C)O)ccc2S(=O)(=O)N([C@H](C)CO)C[C@@H]1C,-18[25 µM]
Cc1cccc(S(=O)(=O)N2C[C@H]3[C@@H](c4ccccc42)[C@H](CO)N3C(=O)c2ccccc2)c1,2[25 µM]
C[C@@H]1CN(C)C(=O)c2cccc(N)c2O[C@@H]1CN(C)S(C)(=O)=O,-7
COc1ccc(S(=O)(=O)N(C)C[C@@H]2Oc3ccc(NC(=O)Nc4ccc(C(F)(F)F)cc4)cc3C(=O)N([C@@H](C)CO)C[C@@H]2C)cc1,77*[25 µM]
C[C@@H]1CN([C@H](C)CO)C(=O)Cc2cc(NS(=O)(=O)c3ccccc3)ccc2O[C@H]1CN(C)Cc1ccc(Cl)c(Cl)c1,42
Cc1cc2nccc(-c3ccc(Cl)c([N+](=O)[O-])c3)n2n1,-2
COc1ccc(OCc2cccc(C(=O)Nc3cc(C)on3)c2)cc1,4
CCOC(=O)c1sc2ccccc2c1OC(=O)c1ccccc1OC,64*
Cc1nn2c(NCCN(C)C)c3c(nc2c1-c1ccccc1)CCCC3,-78
O=C(COc1ccc2c(c1)OCO2)Nc1nccs1,47*
C[C@H]1CN([C@@H](C)CO)C(=O)c2c(c3ccccc3n2C)-c2ccccc2CO[C@H]1CN(C)C(=O)Nc1cccc(C(F)(F)F)c1,55*[25 µM]
c1ccc2cc(CSCc3nc4ccccc4[nH]3)ccc2c1,-12
O=C(Cc1ccccc1)N1CC(=O)N2[C@H](CO)[C@@H](c3ccc(-c4ccc(F)cc4)cc3)[C@H]2C1,24[25 µM]
O=C(CN1CCC(C(=O)c2ccc3c(c2)OCCO3)CC1)NC1CCCC1,16
SMILES,BL2 CD40 inh
C[C@H](O)C#Cc1ccc([C@H]2[C@H]3CN(C(=O)c4cccc(F)c4)CCCCN3[C@H]2CO)cc1,10[25 µM]
CN(Cc1nccs1)C(=O)C1CCC(=O)N(CCCc2ccccc2)C1 (stereo not drawn),-1
Cc1c(C(=O)NCCc2ccccc2)oc2ccc(S(=O)(=O)N3CCOCC3)cc12,-16
Nc1nc(N)c2cc(Sc3ccc(Cl)cc3)ccc2n1,0
CCOC(=O)c1ncc2[nH]c3cccc(OC(C)C)c3c2c1C,-9[25 µM]
Cc1nc(Nc2nc3ccccc3o2)nc2c1CCC2,+
O=C(Nc1ccccc1F)N1C[C@@H]2N[C@H](C1)C2c1ccc(/C=C/c2ccccc2)cc1 (stereo partly drawn),53*
Cc1onc(-c2ccccc2)c1C(=O)Oc1ccccc1,12
C[C@H](NC(=O)C[C@@H]1CC[C@@H]2[C@H](COc3ccc(NC(=O)C4CCOCC4)cc3C(=O)N2C)O1)c1ccccc1,-14[25 µM]
COc1ccc(-c2nc(-c3ccccn3)ncc2S(C)(=O)=O)cc1,9
C[C@H](CO)N1C[C@H](C)[C@H](CN(C)CC2CCCCC2)Oc2ccc(NC(=O)Nc3ccc(C(F)(F)F)cc3)cc2C1=O,69*
O=C1CCC(C(=O)OCC(=O)c2ccccc2)N1 (stereo not drawn),11
CC=Cc1ccc2n(c1=O)C[C@@H]1[C@@H](CO)[C@H](C(=O)NCCOC)[C@H]2N1Cc1nccs1 (mixture of isomers),6[25 µM]
O=C(C[C@H]1C[C@H]2c3cc(NC(=O)Nc4ccccc4F)ccc3O[C@H]2[C@@H](CO)O1)NCc1ccc2c(c1)OCO2,-10[25 µM]
Cc1ccc(S(=O)(=O)N(C)C[C@@H]2OCCCC[C@H](C)Oc3ccc(NS(=O)(=O)c4ccc(F)cc4)cc3C(=O)N([C@H](C)CO)C[C@H]2C)cc1,11
CC(=O)Nc1ccccc1OCC(=O)c1cc(C)n(Cc2cccs2)c1C,14
CO[C@@H]1CN(C)C(=O)c2cc(NC(C)=O)ccc2OC[C@@H](C)N(C(=O)Cc2ccccn2)C[C@@H]1C,0[25 µM]
COc1ccc(C)cc1S(=O)(=O)NC(C)c1cnn(-c2ccccn2)c1C (stereo not drawn),5
CC1CC(C)(C)Nc2ccc(OC(=O)c3ccco3)cc21 (stereo not drawn),68*
COCCCNc1ccn2nc(-c3ccccc3)cc2n1,60*
CCCCCCCCNc1ncnc2ccccc12,10
C[C@H]1CN([C@@H](C)CO)C(=O)c2c(c3ccccc3n2C)-c2ccccc2CO[C@@H]1CN(C)Cc1ccc(C(F)(F)F)cc1,15
CO[C@@H](CN(C)S(=O)(=O)c1ccc(Cl)cc1)[C@@H](C)CN(Cc1ccccc1Cl)[C@H](C)CO,2
CN1c2ccc(-c3cccc(F)c3)cc2[C@H]2[C@H](CCN2C(=O)C2CC2)[C@H]1CO,53*
Cc1cccc(-c2ccc(C3[C@H]4CNC[C@@H]3N4CC3CCOCC3)cc2)c1 (stereo partly drawn),3[25 µM]
SMILES,BL2 CD40 inh
CNC(=S)NN=C(C)CCCC(C)=NNC(=S)NC,71*
N#C[C@@H]1[C@H](c2ccc(C#Cc3cccc(F)c3)cc2)[C@@H](CO)N1C(=O)C1CCC1,99*
COc1cc2oc(-c3ccc(O)cc3)cc(=O)c2c(OC)c1O,-18
C[C@H](CO)N1C[C@H](C)[C@@H](CN(C)Cc2ccc(Cl)c(Cl)c2)Oc2ccc(NS(=O)(=O)c3ccc(Cl)cc3)cc2CC1=O,14
C[C@H](CO)N1C[C@H](C)[C@H](CN(C)C(=O)c2ccc(N3CCN(C)CC3)cc2)OCc2cn(nn2)CCCC1=O,1[25 µM]
C[C@@H](NC(=O)C[C@H]1C=C[C@@H](NC(=O)c2cccnc2)[C@H](CO)O1)c1ccccc1,0[25 µM]
O=C(Cc1cccnc1)N1CC(=O)N2[C@H](CO)[C@H](c3ccc(C#CC4CCCCC4)cc3)[C@@H]2C1,11[25 µM]
O=C(Nc1ccc(C(F)(F)F)cc1)N1C[C@@H]2N[C@H](C1)C2c1ccc(-c2ccccc2)cc1 (stereo partly drawn),70*!
COc1ccc2c3c([nH]c2c1)[C@@H](CO)N(C)CC31CCN(C(=O)c2ccccc2F)CC1,5[25 µM]
N#C[C@H]1[C@H](c2ccc(C#CC3CCCC3)cc2)[C@@H](CO)N1C(=O)Nc1ccc(F)cc1,29
C[C@@H]1CN([C@H](C)CO)C(=O)c2c(c3ccccc3n2C)-c2ccccc2CO[C@@H]1CN(C)Cc1ccc(C(F)(F)F)cc1,6
CC(=O)c1cc(-c2ccccc2)n(CCC(=O)NC2CCCCCCC2)c1C,2
N#C[C@H]1[C@H](c2ccccc2)[C@H](CO)N1C(=O)c1ccccc1F,6[25 µM]
CC1(C)[C@H]2CC[C@]1(C)[C@@H](OC(=O)C[N+]1(C)CCOCC1)C2,0
Cc1onc(-c2ccccc2Cl)c1-c1nc(-c2ccccn2)no1,6
COc1ccccc1-c1nnc(Sc2nc([N+](=O)[O-])nn2C)o1,25
O=S(CC1CC1(Cl)Cl)CC1CC1(Cl)Cl (stereo not drawn),2
C[C@H](C(=O)N(C)C[C@H]1OCc2ccccc2-c2c(n(C)c3ccccc23)C(=O)N([C@@H](C)CO)C[C@@H]1C)c1ccccc1,14
